Screens from PubChem.
Sm TGR inh = inhibitors of Schistosoma mansoni thioredoxin glutathione reductase | Q962Y6 | purified TGR, DTNB reduction, TNB absorbance 405 nm | Potency, µM (top dose mostly 114 µM), without a hit: top-dose activity change, negative = inhibition, most hits filed as inhibitors | 360,000 tested, 3% active | AID 485364; also: % is scaled to controls: 0 for no effect and ±100 for the full control effect; nearly all actives have a fitted effect of over 60% in size
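TGR 20 nM + NADPH 100 uM (dispensed conc.), cpd preinc 15 min RT; start with NADPH (500 uM addition) then DTNB (15 mM addition). Kinetic TNB absorbance, 405 nm filter. Four-parameter Hill fit across titration.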
Pf growth 96h = P. falciparum growth inhibition at 96 hours | P. falciparum luciferase reporter growth, 96 h | Potency, µM (series often up to 28.7 µM), for inactives: at the highest dose activity change, negative = inhibition, most hits filed as inhibitors | 320,000 tested, 6.9% active | AID 504834; also: % is scaled to controls: 0 for no effect and ±100 for the full control effect
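Readout is luminescence from an integrated firefly luciferase in P. falciparum. Red cells, 2% hematocrit and 0.05% parasitemia final, were cultured with compound through two parasite generations (96 hours) at 37 C, 5% CO2.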
AMA1 RON2 block = disrupts binding of P. falciparum AMA1 to RON2 | Potency, µM (series often up to 58.2 µM), for the others: top-dose activity change, negative = inhibition, most hits filed as inhibitors | AlphaScreen AMA1-biotinylated RON2 peptide binding | 360,000 tested, 0.2% active;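 also: 0% = vehicle wells and -100% = peptide control; nearly all actives have a fitted effect of over 45% in size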
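AMA1 (3D7) with his tag at 25 nM final met compounds first, then biotinylated RON2 peptide at 25 nM; detection used donor plus acceptor beads, 10 µg/mL apiece, read by AlphaScreen after 30 min at room temperature.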
Pf growth 48h = inhibits P. falciparum growth in the first generation, 48 h | AID 504832 | Potency, µM (titrated, usually from 28.7 µM), inactives show at the top dose activity change, negative = inhibition, actives largely listed as inhibitors | 310,000 tested, 5.9% active | P. falciparum luciferase growth in erythrocytes, 48 h; also: % is scaled to controls: 0 for no effect and ±100 for the full control effect
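Compounds are pin-transferred into medium, infected erythrocytes (2% hematocrit, 0.1% parasitemia final) are added, and plates sit one parasite generation at 37 C in 5% CO2. Detection reagent is then added and luminescence measured.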
NS1 function inh = blocks influenza NS1 protein function | Potency, µM (series often up to 46.1 µM), for inactives: at the highest dose activity, positive = more growth | 270,000 tested, 0.4% active; calls by dose curve; also: actives are rising curves; nearly all actives have a fitted effect of over 50% in size
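Recovery from NS1-induced slow growth read by OD600 in budding yeast switched to galactose assay medium (pH 6.0, -URA) at 1:100 dilution. Compound 23 nl per well; the matching strain lacking NS1 serves as control.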
* hit, by the source's call; ? = inconclusive; · = not tested or not shown. Shown are actives, neighbours in structure and some others; about 11% of the full set was active somewhere. Unless noted, calls follow the shape of the dose curve; as a rule, active = well fitted curve in the direction sought with a large enough effect; inconclusive = small, poorly fitted or top-dose-only effect, or another doubt; inactive = no such curve, though single readings can be large; an effect the other way counts as inactive or inconclusive. Potency is read from the fitted curve at half-maximal effect.

SMILES | Sm TGR inh | Pf growth 96h | AMA1 RON2 block | Pf growth 48h | NS1 function inh
COc1ccc(S(=O)(=O)NCCS(=O)(=O)N2CCN(c3ccccc3F)CC2)cc1 | -11% | · | · | · | ·
O=C(NCC1(O)CCCCC1)C1CCC(=O)N(CCc2ccccc2)C1 (centres undefined) | 2% | -18% | -2% | -15% | -2%
O[C@H]1[C@H]2[C@H](O)CCCN2C[C@H]1O | · | 9.5µM* | · | -5% | ·
OCC1CCCN(c2ncnc3scc(-c4ccccc4)c23)C1 (centres undefined) | 0% | ? | 0% | ? | ·
CCCC12CN3CC(C)(CN(C1)C3c1cn(CC)c3ccccc13)C2=O (centres undefined) | 0% | · | · | · | ·
COc1ccc(-c2nc3ccc(C4=C(C)CC(=O)NN4)cc3[nH]2)cc1 | · | 7.6µM* | · | ? | ·
COc1ccc(N2C(=O)CC(N3CCC(n4c(=O)[nH]c5ccccc54)CC3)C2=O)cc1 (centres undefined) | 35µM* | 19% | -4% | · | -18%
Cc1nc(N2CCOCC2)nc(Oc2ccccc2)c1[N+](=O)[O-] | 7.1µM* | 3% | -3% | -5% | -45%
Cc1ccccc1Cn1c(=N)n(CC(O)c2ccco2)c2ccccc21 (centres undefined) | 3% | ? | ? | 9.3µM* | -4%
COc1cccc(-n2cc(C(=O)NC(C)C)c3ccccc3c2=O)c1 | 1% | 1.3µM* | 12% | -9% | 4%
Cc1ccc(-n2cc(C(=O)Oc3ccc(F)cc3)c3ccccc3c2=O)cc1 | 35µM* | · | · | · | ·
COC(=O)c1cccc(NC(=S)Nc2cccc(Cl)c2Cl)c1 | 45µM* | ? | 16% | 44% | 1%
COCC(C)OC(=O)c1c(N)n(Cc2ccco2)c2nc3ccccc3nc12 (centres undefined) | 10µM* | · | -6% | · | ·
CC(=O)c1ccc(N2Cc3ccccc3/C2=N\C(=O)Nc2ccccc2)cc1 | -4% | 120% | -7% | 76% | 13%
COc1cccc(-c2nnn(CC(=O)O)n2)c1 | 0% | ? | -6% | 9% | -2%
COc1ccc(C(=O)NC(=S)Nc2ccc(S(=O)(=O)Nc3cc(C)on3)cc2)cc1OC | 18µM* | 10% | 40% | 41% | 14%
COc1ccccc1OCC(=O)NCC1(N(C)C)CCCCC1 | 10% | · | · | · | ·
COc1ccc(C)cc1NC(=O)c1nnn(CC(=O)Nc2c(C)cccc2C)c1N | -1% | · | · | · | ·
Cc1ccc(C)c(CN2C(=O)c3ccccc3S(=O)c3ccc(C(=O)N(C)Cc4ccccc4)cc32)c1 (centres undefined) | 6% | · | · | · | ·
CCCCCn1c(CN2CCN(C(=O)c3ccco3)CC2)nc2c1c(=O)n(C)c(=O)n2C | -41% | ? | 4% | 9.3µM* | 2%
O=c1c(-c2nnc(SCc3ccc(Cl)cc3)o2)cccn1Cc1ccccc1 | 6% | 13µM* | 24% | ? | -17%
CC(=O)c1ccc(NC(=O)C2CCC(C)(C(=O)O)C2(C)C)cc1 (centres undefined) | 1% | ? | -6% | 13% | 3%
N#Cc1c(N)n(-c2ccccc2N)c2nc3ccccc3nc12 | 45µM* | -17% | 2% | -13% | 3%
CCOc1ccc(NC(=O)C2CCN(S(=O)(=O)c3c(C)noc3C)CC2)cc1 | 2% | 7.4µM* | 34% | -1% | 3%
COC(=O)[C@@H](NS(=O)(=O)c1ccc(F)cc1Br)C(C)C | · | · | -5% | · | ·
SMILES | Sm TGR inh | Pf growth 96h | AMA1 RON2 block | Pf growth 48h | NS1 function inh
COc1cc2c(-c3ccc(O)cc3)nc3c(c(C)nn3-c3ccccc3)c2cc1OC | -6% | 34% | -5% | 15µM* | 1%
CCN(CC)CCNC(=O)C(=O)Nc1ccc2c(c1)N(S(=O)(=O)c1cccs1)CCC2 | 9% | ? | 4% | 15µM* | ·
O=C1CC(N2CCN(S(=O)(=O)c3ccccc3)CC2)C(=O)N1c1ccccc1 (centres undefined) | 50µM* | 60% | -4% | 20% | 1%
COc1ccc(NC(=O)c2cccc3c(Br)cccc23)cc1 | -2% | 208% | -2% | 9% | 1%
NC(=O)C1CCN(C(=O)/C=C/c2ccco2)CC1 | 7.9µM* | -8% | -8% | 6% | 22%
N#CCc1ccc(NC(=O)c2ccc(CN3CCc4ccccc4C3)cc2)cc1 | -4% | 8.3µM* | 1% | ? | 1%
COC(=O)C1=C(C)NC(=O)/C1=C\N(C)C | 25µM* | 29% | 8% | 0% | 4%
